Reference: PubChem BioAssay AID588849 (Broad Institute, 2011)
Measured potencies and affinities stand elsewhere. Activity calls are given as the source filed them. No rule for the calls is given here.

molecular target: CAAX prenyl protease 2 (Homo sapiens) (UniProt Q9Y256); assay: human Rce1 protease inhibitors, dose response, biochemical, yeast membranes, quenched-peptide fluorescence, cherry-pick (AID 588849); settings: yeast membrane fractions expressing human Rce1, quenched-peptide fluorescence, 4 h; series mostly up to 10 µM; activity change, negative = inhibition: at the top concentration
Sequence (Q9Y256 whole entry, looked up): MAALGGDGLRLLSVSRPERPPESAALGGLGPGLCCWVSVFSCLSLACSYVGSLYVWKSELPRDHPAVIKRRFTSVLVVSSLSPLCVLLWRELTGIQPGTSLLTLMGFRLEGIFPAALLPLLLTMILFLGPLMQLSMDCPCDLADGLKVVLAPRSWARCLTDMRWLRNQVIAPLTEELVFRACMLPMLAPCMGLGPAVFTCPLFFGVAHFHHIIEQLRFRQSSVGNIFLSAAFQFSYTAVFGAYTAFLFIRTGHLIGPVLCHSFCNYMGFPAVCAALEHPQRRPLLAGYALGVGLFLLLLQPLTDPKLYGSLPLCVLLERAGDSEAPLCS

Activity change, negative = inhibition, inactive:
Cc1cccc(NS(=O)(=O)c2ccc(C)c(C(=O)OCC(=O)Nc3cc(C)on3)c2)c1 -6.78%, Cc1ccc(-c2cc3cccc[n+]3cc2-c2ccc(C)cc2)cc1 -24.3%, CCOC(=O)c1sc2nc(C3CC3)cc(-c3ccc(F)cc3)c2c1N 8.35%, CCOc1cccc(-c2c(C(=O)N/N=C/c3c(F)cccc3Cl)nnn2-c2nonc2N)c1 4.61%, Cc1cccc(-c2nnc(SCc3ccc(C#N)cc3)n2Cc2ccco2)c1 -2.37%, Cc1cccc(N2C(=O)c3cccc4c(N5CCCCC5)c([N+](=O)[O-])cc(c34)C2=O)c1C 7.91%, CCCOc1ccccc1C(=O)NCCCC(=O)O 1.73%, CCn1c(C)nc2c(=O)oc3ccccc3c21 12%, O=C(c1cn(-c2ccccc2)nc1-c1cccs1)N1CCN(c2ccccc2)CC1 5.66%, Cc1ccc(C(=O)c2c3ccccc3[n+]([O-])n2CCO)cc1 -8.71%, O=C(NCC1CC1)c1ccc(Nc2nc3ccc(Br)cc3[nH]2)cc1 -1.65%, C/C(CC(=O)NCc1ccco1)=N\NC(=O)c1ccc([N+](=O)[O-])cc1Cl -10.1%, CCCN(CCC)CCNC(=O)c1cc2c(-c3ccccc3F)nn(C)c2s1 1.59%, COc1ccc(-c2cn3ccccc3n2)cc1[N+](=O)[O-] -0.851%, Nc1c(C(=O)NCc2ccccc2)sc2nc(N3CCOCC3)c3c(c12)CCCC3 50.9%, Cc1ccc(-c2nc(SCC(=O)N(C)C3CCS(=O)(=O)C3)[nH]c2-c2ccc(C)cc2)cc1 (stereo not drawn) -23.7%, CC(=O)c1ccc(-c2ccc(C(=O)N3CCC(C(N)=O)CC3)o2)cc1 -2.63%, COc1ccc(CN2CCN(C(c3ccc(F)cc3)c3ccc(F)cc3)CC2)c(OC)c1OC -15.4%, Cc1ccc(Nc2nc(-c3ccc(S(=O)(=O)N4CCOCC4)cc3)cs2)cc1Cl 21%, CCCCNC(=O)c1cc2c(=O)n3cccc(C)c3nc2n(Cc2ccccc2)c1=N -1.87%, Cc1ccc(-c2c(C(=O)N/N=C/c3cccc(Cl)c3)nnn2-c2nonc2N)cc1 4.75%, O=C(Nc1ccccc1)n1ccc(-c2ccc(-n3ccnc3)cc2)n1 -14.1%, COc1ccccc1CC(=O)Nc1ccc2c(C)cc(=O)oc2c1 -14% [at 3.5 µM], CCS(=O)(=O)Nc1c(C(=O)O)[nH]c2ccccc12 0.584%, COc1cccc(C2CC(c3cccs3)=NN2C(=O)CSc2nc3c(cnn3-c3ccc(F)cc3)c(=O)[nH]2)c1OC (stereo not drawn) -10.8%, Nc1nnnn1/N=C/c1cccc(OCc2ccccc2Cl)c1 19.6% [at 3.5 µM], COc1cccc2sc3ccc(C#CC4(O)CCCCC4)cc3c(=O)c12 -14.2%, CCN(Cc1ccccc1)c1ccc(/C=N/N=C(N)N)cc1 6.63%, CCn1cc(/C=C(\NC(=O)c2ccccc2F)C(=O)N2CCOCC2)c2ccccc21 6.21%, COC(=O)c1cnn2c3c(c(C)nc12)CCCC3 -3.96% [at 3.5 µM], COc1ccc(Br)cc1C(=O)Nc1cc(C)cc(C)c1 -12.4%, CCOC(=O)c1cc2c(=O)n3cccc(C)c3nc2n(CC(C)C)c1=NC(=O)c1ccco1 -18.3%, COc1cc(-c2nc3ccccn3c2/N=C/c2ccccc2)ccc1O -12.4%, CCN(CC)CCN(C(=O)c1cc2ccccc2cc1OC)c1nc2ccc(F)cc2s1 -25.1%, Cc1ccc(-c2cc(C)nc3nc(N)nn23)cc1 8.97%, CN1CCN(C(=O)c2ccc(-c3cccs3)s2)CC1 3.13%, Cc1ccc(OCCn2c3ccccc3n3nc(C)c(=O)nc23)cc1 -0.872%, CCOC(=O)c1c(NC(=O)COc2ccccc2F)sc2c1CC(C)(C)NC2(C)C 10.6%
